# In ChEMBL document CHEMBL1156829:
# “And” between values parts separate entries of the source, which are not always exact repeats. Equal entries are not always repeated. Whole data set: some 5,400 compounds, median “IFI” near 2, cut for the highest 2% near 22. The full list was thinned out, with the highest values kept by preference.
# Assay: NOVARTIS: Inhibition Frequency Index (IFI) - the number of HTS assays where a compound showed > 50% inhibition/induction, expressed as a percentage of the number of assays in which the compound was tested.
# Format: functional
row,Compound,IFI
1,Clc1ccc(-c2c[n+](-c3ccccc3)c3n2CCS3)cc1,0.725%
2,c1ccc(CSc2nnc3c(n2)[nH]c2ccccc23)cc1,0% and 3.82%
3,COc1ccc(-c2nc(NC(=O)CS(=O)(=O)c3ccccc3)sc2C)cc1,0%
4,C=CCC(=O)NC1CCN(CC(O)CN(Cc2ccccc2)S(=O)(=O)c2ccccc2)C1 (stereo unspecified),2.91%
5,CC1=C(C=CC(C)C=NNC(=O)c2ccncc2)C(C)(C)CCC1 (stereo unspecified),0%
6,Cn1c2ccccc2c2nnc(NN=Cc3ccccn3)nc21,15.4%
7,O=C1c2ccccc2C(=O)c2c1ccc1nonc21,30.8%
8,CC(=O)N(C1=C(N2CCOCC2)C(=O)c2ccccc2C1=O)c1ccc(I)cc1,18.7%
9,CC[n+]1c(/C=C/C=C2\N(C)c3ccccc3C2(C)C)n(Cc2ccccc2)c2ccccc21,32.6%
10,CC(C)(C)OCCN(CC(O)CN(Cc1ccccc1)C(=O)NC(c1ccccc1)c1ccccc1)S(=O)(=O)c1ccccc1 (stereo unspecified),0.935%
11,CC(=O)N(C1=C(N2CCCC2)C(=O)c2ccccc2C1=O)c1ccc(F)cc1,8.11%
12,CCCCNC(=S)N(Cc1cccs1)Cc1cc2cc(C)ccc2[nH]c1=O,1.82%
13,COc1cc(NC(C)CCCN(Cc2ccc(Cl)cc2)C(=O)Nc2cccc(C(F)(F)F)c2)c2ncccc2c1 (stereo unspecified),2.7%
14,Clc1ccc(C[n+]2cc(-c3ccccc3)n3c2CCC3)cc1Cl,3.77%
15,O=c1cc[nH]c2cc(N3CCCCCC3)c(F)cc12,0%
16,CC(=O)c1ccc2c3c(onc13)-c1ccccc1C2=O,0%
17,CC(C)C[C@@H]1NC(=O)[C@@H](CC(C)C)NC(=O)[C@H](C(C)C)NC(=O)[C@H]2CSSC[C@@H](NC1=O)C(=O)N2,25.9%
18,"GNF-Pf-1437, CHEMBL576411",14.3%
19,CCCCOc1ccc(C(=O)Oc2ccccc2-c2nc3cc(C)ccn3c2NC(C)(C)CC(C)(C)C)cc1,4.67%
20,CCN1/C(=C\c2sc3ccc(O)cc3[n+]2CC)C=Cc2ccccc21,23.1%
21,CCCC1=[N+](CC(=O)c2ccc(C)cc2)CCn2c(C)ccc21,5.75%

row,Compound,IFI
1,COc1nc(C)nc(NC(=O)NC(=O)c2c(OC)ccc([N+](=O)[O-])c2OC)n1,2.61%
2,CCC(=O)N1CCc2cc(Br)cc(S(=O)(=O)N3CC(C)CC(C)C3)c21 (stereo unspecified),0%
3,COc1cccc(C(=O)Oc2ccccc2-c2nc3cc(C)ccn3c2NC(C)(C)CC(C)(C)C)c1,3.74%
4,Clc1ccccc1-c1nc([P+](c2ccccc2)(c2ccccc2)c2ccccc2)c(N2CCOCC2)o1,25.9%
5,CC[n+]1c(/C=C2\Sc3ccc(OC)cc3N2C)ccc2cc(C)ccc21,14.3%
6,CCN1/C(=C/c2sc3cc(OC)c(OC)cc3[n+]2CC)C=Cc2ccccc21,23.1%
7,COc1ccc(/C=C(/C#N)C(=O)Nc2cccc3ccccc23)cc1,0%
8,CN1c2ccccc2N(C)C1c1ccc2c(c1)OCO2,0.621%
9,CC(=O)N(C1=C(N2CCOCC2)C(=O)c2ccccc2C1=O)c1ccc(F)cc1,24.7%
10,CC(=O)Nc1ccc(-c2nc(-c3ccc(Oc4ccc(-c5[nH]c(-c6ccc(NC(C)=O)cc6)nc5-c5ccccc5)cc4)cc3)c(-c3ccccc3)[nH]2)cc1,1.54%
11,O=c1c2ccccc2[nH]c2ccc(F)cc12,0%
12,CC1=C(CO)C(=O)O[C@@H]([C@@H](C)[C@H]2CC[C@H]3[C@@H]4C[C@H]5O[C@]56[C@@H](O)C=CC(=O)[C@]6(C)C4CC[C@]23C)C1 (stereo partly specified),32.1%
13,CCN(CC)c1ccc(/C=C(/C#N)c2nc3ccccc3[nH]2)o1,7.69%
14,CCN1C(=Cc2sc3ccccc3[n+]2C)C=Cc2cccc(C)c21,23.1%
15,Cc1cccc(C)c1NC(=O)N1CCN(C(=O)c2nc(-c3ccccc3)nc(C)c2C(=O)OC(C)C)CC1C (stereo unspecified),2.8%
16,Cc1oc2c(c1C(=O)NCc1cccnc1)C(=O)c1ccccc1C2=O,17.5%
17,N#Cc1ccc(NC(=O)c2cc(Cl)ccc2O)cc1,24.7%
18,COc1ccc(OC)c(NC(=O)c2cnn3c(C(F)(F)F)cc(-c4ccc(OC)c(OC)c4)nc23)c1,2.38%
19,Cc1ccc2nc(-c3ccc(O)cc3)oc2c1,7.14%
20,CCSCCOC(=O)C1=C(C)NC2=C(C(=O)CCC2)C1c1ccc(OC)c(Br)c1 (stereo unspecified),2.33%
21,CC[C@@H](C(=O)[C@@H](C)[C@@H](O)[C@H](C)CCc1ccc(C)c(O)c1C(=O)O)[C@H]1O[C@](CC)([C@H]2CC[C@](O)(CC)[C@@H](C)O2)C[C@@H]1C,26.9%

row,Compound,IFI
1,CCC(c1nc2ccccc2c(=O)n1CC)N1CCN(C(=O)Nc2ccccc2C(F)(F)F)CC1 (stereo unspecified),2.08%
2,"GNF-Pf-448, CHEMBL580641",30%
3,COc1cc(NC(C)CCCN(Cc2ccc(OC)c(OC)c2)C(=O)CC(C)CC(C)(C)C)c2ncccc2c1 (stereo unspecified),3.64%
4,CC[C@@H](C(=O)[C@@H](C)C(O)[C@H](C)CCc1ccc(C)c(O)c1C(=O)O)C1O[C@](CC)(C2CC[C@](O)(CC)[C@H](C)O2)C[C@@H]1C (stereo partly specified),9.84%
5,CC12C(=O)N(c3cccc(C(=O)O)c3)C(=O)C1C1c3ccccc3C2c2ccccc21 (stereo unspecified),0%
6,CCCCCC[n+]1ccccc1C=Cc1ccc(N(C)C)cc1,27.6%
7,"GNF-Pf-2945, CHEMBL581676",1.82%
8,Cc1ccn2c(NC(C)(C)CC(C)(C)C)c(-c3ccccc3OC(=O)CCc3ccccc3)nc2c1,3.74%
9,Oc1c2c(nc3cc(-c4ccccc4)nn13)CCCC2,7.14%
10,CCCCNC(=O)C(CC)Sc1nnc(-c2ccc(C)cc2)c(-c2ccc(C)cc2)n1 (stereo unspecified),0%
11,COc1ccc(-c2nc(CN3CCCCC3)ccc2O)cc1,0%
12,CC1CCCCN1CCCNc1ncc(C(=O)NCCc2ccccc2)c(NCC2CCCO2)n1 (stereo unspecified),3.81%
13,CCN1C(=Cc2ccc3ccccc3[n+]2CC)C=Cc2sc3ccccc3c21,31.4%
14,CCN1/C(=C/c2sc3ccccc3[n+]2CC)C=Cc2cc(NC(C)=O)ccc21,7.69%
15,CC[n+]1c(C=CC=C2N(C)c3ccccc3C2(C)C)sc2ccccc21,28.6%
16,COc1cc2nc(Nc3ccc(F)cc3)nc(N)c2cc1OC,0%
17,CC(=O)N(Cc1ccc(F)cc1)C1=C(NCCc2ccccc2)C(=O)c2ccccc2C1=O,8.33%
18,CCN1/C(=C/c2ccc3ccccc3[n+]2CC)Sc2cc(NC(C)=O)ccc21,8.33%
19,CCOC(=O)C1=C(C)NC2=C(C(=O)C(C(=O)OCC)C(c3ccccc3OC)C2)C1c1sccc1C (stereo unspecified),3.49%
